# Screens as filed in PubChem BioAssay.
# Bim-Bcl-W: disrupts Bim peptide binding to human Bcl-W. AID 952. 0.02% of 190,000 active. bead-based flow cytometry. inhibition, % at 10 µM;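 note: 0% = bound tracer without compound and 100% = peptide blocker; higher means less fluorescent Bim peptide bound to Bcl-W beads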
# Target sequence (Q92843 whole entry, looked up): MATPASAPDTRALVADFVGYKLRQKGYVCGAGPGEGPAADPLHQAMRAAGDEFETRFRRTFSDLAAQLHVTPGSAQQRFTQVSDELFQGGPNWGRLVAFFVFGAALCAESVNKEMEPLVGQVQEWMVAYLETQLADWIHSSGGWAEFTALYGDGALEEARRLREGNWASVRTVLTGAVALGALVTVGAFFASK
# PKD1 kinase inh: blocks activity of human protein kinase D1 | inhibition, % (concentration not given with the values) | PKD1 kinase fluorescence polarization assay | 0.056% of 200,000 active | AID 797 | Q15139; in the data active = inhibition above about 50%
# Bim-Bcl-XL: inhibitors of Bim-Bcl-XL interaction, human; inhibition, % at 10 µM; Bim peptide-Bcl-XL binding, bead flow cytometry, fluorescence; 0.04% of 190,000 active; Q07817
# Bim-Bcl-2: human Bim-Bcl-2 interaction inhibition. 0.06% of 190,000 active. Bead-based flow cytometry, Bim peptide-Bcl-2 binding. P10415. inhibition, % at 10 µM; in the data active = inhibition above about 40%;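 note: 0% = no compound wells with probe peptide and 100% = reference peptide inhibitor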
# Target sequence (P10415 whole entry, looked up): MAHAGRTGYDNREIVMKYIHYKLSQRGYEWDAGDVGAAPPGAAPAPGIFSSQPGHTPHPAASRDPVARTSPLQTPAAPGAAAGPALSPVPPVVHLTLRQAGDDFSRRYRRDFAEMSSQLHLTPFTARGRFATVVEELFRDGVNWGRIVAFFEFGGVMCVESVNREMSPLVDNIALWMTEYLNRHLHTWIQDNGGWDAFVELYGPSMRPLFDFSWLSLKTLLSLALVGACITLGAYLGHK
# Bcl-B Bim block: disrupts Bim peptide binding to human Bcl-B; Q9HD36; 0.073% of 190,000 active; bead-based flow cytometry; inhibition, % at 10 µM;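 note: 0% = tracer peptide without compound and 100% = reference inhibitor peptide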
# Bfl-1 Bim block: inhibitors of Bim-Bfl-1 interaction, human | Q16548 | Bead-based flow cytometry, Bim-Bfl-1 binding inhibition | inhibition, % at 10 µM | 0.12% of 190,000 active;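 note: 0% = wells without compound plus tracer and 100% = blocker peptide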
# Target sequence (Q16548 whole entry, looked up): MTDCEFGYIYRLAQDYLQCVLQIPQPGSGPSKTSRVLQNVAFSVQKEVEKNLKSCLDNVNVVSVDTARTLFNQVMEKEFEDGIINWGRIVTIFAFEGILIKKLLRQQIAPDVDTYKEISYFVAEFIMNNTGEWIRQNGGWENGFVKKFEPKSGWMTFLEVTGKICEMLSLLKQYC
# * marks the source's active call; other numbers are inactive results; . = no result given. An excerpt weighted towards active compounds, which were near 0.24% of everything screened. Cut-off read from the data, not from the text of the source, unless noted: active = inhibition above about 40%.
SMILES,Bim-Bcl-W,PKD1 kinase inh,Bim-Bcl-XL,Bim-Bcl-2,Bcl-B Bim block,Bfl-1 Bim block
O=C(NCCCO)Nc1ccc2nc(-c3ccco3)c(-c3ccco3)nc2c1,46.0*,2.2,29.0,46.0*,28.0,65.0*
COc1ccc(N)cc1-n1cnnn1,-3.0,-1.7,-2.0,-4.0,-9.0,-7.0
CC(C)n1nnnc1SCC(=O)N1CCN(C(=O)c2ccco2)CC1,31.0,-9.8,50.0*,18.0,93.0*,-2.0
O=S(=O)(NCc1ccccc1F)NCc1ccccc1F,0.0,-8.3,-1.0,-2.0,-3.0,-4.0
NC(CCC(=O)O)C12CC3CC(CC(C3)C1)C2 (stereo unspecified),1.0,15.3,0.0,3.0,-1.0,0.0
COc1ccc(Cl)cc1-n1c(C)cc(C(=O)O)c1C,4.0,-8.5,-9.0,-13.0,-36.0,-11.0
O=C(N/N=C/c1ccncc1)c1cccc(NC(=O)c2ccccc2Cl)c1,29.0,3.3,43.0*,32.0,21.0,34.0
O=C(CCCc1cccs1)Nc1nccs1,0.0,2.7,-1.0,-1.0,4.0,5.0
CN(C)c1ncc(C2=C(Cl)C(=O)C(N3CCCC3)=C(Cl)C2=O)s1,83.0*,2.5,48.0*,70.0*,46.0*,92.0*
CCOc1ccc(NC2=C(Cl)C(=O)N(Cc3ccccc3)C2=O)cc1,-1.0,-7.0,-5.0,-11.0,-8.0,-16.0
Cc1cc(-c2csc(N)n2)c(C)n1C,30.0,-2.1,21.0,36.0,70.0*,20.0
CCCCNC(=O)N1CCN(Cc2ccc(F)cc2)CC1,-6.0,-0.2,-4.0,-2.0,1.0,4.0
O=C1c2ccccc2C(=O)N1c1cccc2cccnc12,24.0,5.1,36.0,30.0,23.0,40.0*
CNCc1ccccc1Sc1ccc(O)c(O)c1,21.0,11.1,6.0,17.0,1.0,46.0*
COc1ccc(N(C(=O)c2cc3ccccc3oc2=O)C2C=CS(=O)(=O)C2)cc1 (stereo unspecified),0.0,-1.7,-1.0,-2.0,-3.0,-5.0
Nc1ccc(N2CCN(c3ccc(F)cc3)CC2)cc1,4.0,8.4,0.0,5.0,-2.0,9.0
S=C(NCCc1ccccc1)NCCc1ccccc1,29.0,1.7,39.0,22.0,24.0,44.0*
COc1ccccc1C(=O)N=Nc1c(O)[nH]c2ccc([N+](=O)[O-])cc12,27.0,-3.6,44.0*,17.0,24.0,9.0
CCNC(=O)N1c2ccc(OCC)cc2C(C)=CC1(C)C,18.0,-8.8,33.0,24.0,20.0,40.0*
Oc1ccc(/C=N/Nc2nc(-c3ccc(Cl)cc3)cc(C(F)(F)F)n2)cc1,-3.0,-0.5,-4.0,-9.0,-5.0,-9.0
CC1(C(=O)N(CC(=O)NC2CCCC2)Cc2ccco2)CC(=O)N=C2C=CC=CN21 (stereo unspecified),23.0,-1.8,25.0,88.0*,.,.
O=C(COc1ccc(Br)cc1CNC1CCCCC1)NCCc1ccccc1,-7.0,1.4,1.0,78.0*,67.0*,54.0*
CC1N(C)c2cccc3cccc(c23)N1C,29.0,-4.4,9.0,12.0,2.0,43.0*
O=C(c1cc2ccccc2oc1=O)N(c1ccccc1)C1C=CS(=O)(=O)C1 (stereo unspecified),28.0,2.1,38.0,24.0,21.0,41.0*
Cc1cc(NC(=O)CCC(=O)N(Cc2ccco2)C(C(=O)NCC2CCCO2)c2ccncc2)no1 (stereo unspecified),-1.0,74.3*,-1.0,-6.0,-7.0,-5.0
SMILES,Bim-Bcl-W,PKD1 kinase inh,Bim-Bcl-XL,Bim-Bcl-2,Bcl-B Bim block,Bfl-1 Bim block
O=C1c2ccccc2C(=O)c2c1cccc2N1CCCC1,-1.0,4.2,-4.0,-4.0,1.0,-1.0
COc1cc(N=c2ssnc2Cl)c(OC)cc1Cl,8.0,-8.0,10.0,3.0,-13.0,31.0
O=C(NCCc1cccc(Cl)c1)c1cc([N+](=O)[O-])ccc1Cl,-1.0,-5.6,0.0,1.0,-1.0,0.0
CC(=O)NC1=C(NC2CCS(=O)(=O)C2)C(=O)c2ccccc2C1=O (stereo unspecified),14.0,1.5,2.0,6.0,6.0,41.0*
O=C1N/C(=C/c2cccn2-c2ccccc2)C(=O)N1Cc1ccc(F)cc1,10.0,8.8,13.0,11.0,-57.0,42.0*
O=C1C(Cl)=C(N2CCCCC2)C(=O)C(Cl)=C1c1cnc(N2CCCCC2)s1,85.0*,-4.8,49.0*,69.0*,52.0*,91.0*
NS(=O)(=O)c1ccc(NC(=O)COC(=O)/C(=C/c2cccs2)c2cccs2)cc1,-3.0,-10.3,-4.0,-2.0,-3.0,-6.0
COc1cc(/C=C2\CC/C(=C\c3cc(OC)c(O)c(OC)c3)C2=O)cc(OC)c1O,43.0*,2.4,25.0,37.0,18.0,50.0*
CC1Nc2ccccc2C(=O)N1NS(=O)(=O)c1ccccc1 (stereo unspecified),28.0,-2.9,42.0*,29.0,25.0,43.0*
CNc1nc(-c2ccccc2)cc(C)c1S(C)(=O)=O,0.0,-0.1,-1.0,0.0,-3.0,-5.0
Cn1c(N/N=C/c2cc3ccccc3nc2Cl)nc2ccccc21,-4.0,-1.8,-5.0,-1.0,-8.0,0.0
O=C(c1cc(=O)c2ccccc2o1)N1CCN(c2ccccc2F)CC1,58.0*,-2.9,37.0,66.0*,52.0*,58.0*
O=C1c2ccccc2-c2onc3c(Oc4ccccc4)cc(O)c1c23,28.0,-1.4,29.0,22.0,-14.0,43.0*
Cc1cc(-c2nnc(CCC(=O)NC(C)c3cccc4ccccc34)o2)no1 (stereo unspecified),11.0,-4.0,17.0,73.0*,78.0*,44.0*
COCC(C)NCC(=O)NC(C)CCc1ccccc1 (stereo unspecified),-6.0,5.2,-8.0,-7.0,-12.0,-14.0
COc1ccc(N2C(=O)/C(=C/c3cccs3)NC2=S)cc1,4.0,-4.8,-7.0,2.0,-28.0,45.0*
Cc1ccc(C(=O)/C=C\C(=O)c2ccc(C)cc2)cc1,-2.0,-1.4,-3.0,3.0,-4.0,9.0
CC(C)[C@H](NC(=O)c1ccco1)C(=O)OCC(=O)Nc1ccccc1OC(F)F,-5.0,-11.8,-4.0,-3.0,-3.0,-8.0
CN(C1=C(NC(=O)c2ccccc2)C(=O)c2ccccc2C1=O)C1CCS(=O)(=O)C1 (stereo unspecified),-4.0,-9.3,-8.0,-6.0,-7.0,-7.0
CCN(CC)c1ccc(NC2=C(Cl)C(=O)c3ccccc3C2=O)cc1,21.0,-9.4,-6.0,16.0,-39.0,70.0*
Cc1cc[n+]2cc(-c3cccc([N+](=O)[O-])c3)c(-c3cccc([N+](=O)[O-])c3)cc2c1,14.0,0.0,8.0,12.0,43.0*,10.0
COc1ccccc1N1CCN(C(=O)Cn2nc3n(C)c4ccccc4n3c(=O)c2=O)CC1,11.0,-0.6,5.0,1.0,-2.0,5.0
O=C1C2C3C=CC(C3)C2C(=O)N1c1cccc2cccnc12 (stereo unspecified),-7.0,-12.8,-9.0,-9.0,-11.0,-19.0
CCOc1cc(CNc2ccc(N3CCCC3)cc2)cc(Cl)c1OC,3.0,-8.8,0.0,1.0,0.0,4.0
